Screening results from PubChem.
MCF10A rereplic – DNA re-replication induction in MCF 10a cells | MCF 10A DNA re-replication, Hoechst nuclear intensity, 48 h | hit rate 2.9% among 350,000 | Potency, µM (doses to about 46.1 µM), actives largely listed as activators; note: nearly all actives have a fitted effect of over 50% in size
HT1080 IDH1KD tx – toxicity to HT-1080 IDH1 knockdown cells (counter line) | Potency, µM (doses to about 46.1 µM), hits mostly cytotoxic | AID 686971 | HT-1080 IDH1 knockdown viability, ATP luminescence, 48 h | hit rate 2% among 360,000
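After a 2 h attachment period, IDH1KD HT-1080 cells took pin-transferred compound for 48 h at 37 °C; ATP-based luminescence after 10 min room-temperature reagent incubation reported viability.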
HT1080NT lethal – kills 2HG-producing HT-1080-NT fibrosarcoma cells; HT-1080-NT fibrosarcoma viability, CellTiter-Glo ATP luminescence, 48 h; Potency, µM (highest dose often 46.1 µM), hits mostly cytotoxic; hit rate 1.6% among 360,000;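 note: NT is the 2HG producing partner of a matched IDH1 knockdown line; nearly all actives have a fitted effect of over 55% in size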
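Toxicity toward the 2HG-producing NT line was scored as %Activity, normalised to DMSO and no-cell wells, from CellTiter-Glo luminescence after 48 hours' treatment.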
KB-3-1 tox – KB-3-1 parental cell cytotoxicity | AID 1347075 | KB-3-1 viability, CellTiter-Glo ATP luminescence, 72 h | Potency, µM (top dose mostly 46.1 µM), hits mostly cytotoxic | hit rate 1.4% among 400,000; note: nearly all actives have a fitted effect of over 60% in size
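Here the drug-naive KB-3-1 line serves as comparator for MDR sub-line selectivity; cells received compound titrations, 72 h at 37 °C, then CellTiter-Glo readout.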
SW480 rerep – inducers of DNA re-replication in SW480 colon cancer cells. hit rate 1.8% among 340,000. SW480 DNA re-replication, Hoechst DNA content imaging, 48 h. AID 624297. Potency, µM (titrated, usually from 46.1 µM), most hits filed as activators; note: nearly all actives have a fitted effect of over 55% in size
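Image-based DNA-content assay: after two days of treatment, nuclei were labelled with the DNA dye Hoechst and imaged, and hits were compounds raising the count of nuclei showing high fluorescence intensity.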
KB-V1 MDR tox – KB-V1 MDR subline cytotoxicity. KB-V1 MDR cells viability, CellTiter-Glo, 72 h. Potency, µM (doses to about 46.1 µM), most hits filed as cytotoxic. hit rate 3.4% among 400,000. AID 1347076; note: nearly all actives have a fitted effect of over 60% in size
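Cytotoxicity via CellTiter-Glo luminescence after 72 h compound exposure at 37 degrees C. Cells: drug-selected KB-V1 line, DMEM phenol-red free plus 10% FBS. Compounds tested at multiple concentrations; normalized data fitted to concentration-effect curves.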
A number is an active result; n = inactive; u = inconclusive; x = no result given; ! = a repeat was not active; [ ] = remark or other dose. Sampled rows, rich in hits. Any-hit rate of the full collection: about 7.9%. Calls come from the whole dose curve; as a rule, active = well fitted curve in the direction sought with a large enough effect; inconclusive = small, poorly fitted or top-dose-only effect, or another doubt; inactive = no such curve, though single readings can be large; an effect the other way counts as inactive or inconclusive.

SMILES | MCF10A rereplic | HT1080 IDH1KD tx | HT1080NT lethal | KB-3-1 tox | SW480 rerep | KB-V1 MDR tox
CCOc1ccc(NC(=O)COC(=O)c2c(OC)cccc2OC)cc1 | n | n | n | n | n | n
CC(=O)Nc1ccc(S(=O)(=O)N2c3ccccc3C(C)=CC2(C)C)cc1 | u | 0.92µM | 1.3µM | 3.3µM | u | u
CCc1ccc(OCCNC(=O)c2ccccc2SCc2ccccc2)cc1 | 16µM | u | n | u | n | u
COc1ccc(Cn2cc(C(=O)c3ccc(OC)cc3)c(=O)c3cc4c(cc32)OCCO4)cc1 | x | x | x | n | x | n
O=C(CCSCc1ccccc1Cl)NCCc1ccccc1 | x | x | x | n | x | n
CCCS(=O)(=O)NCCc1cc2c(OC)ccc(OC)c2[nH]c1=O | n | n | n | n | n | u
Cc1cccc(N2CCN(C(=O)c3ccc4ccccc4c3)CC2C)c1 (stereo not given) | u | n | n | u | n | u
O=C(c1ccccc1)N1CCN(CC(O)COCC2CC=CCC2)CC1 (stereo not given) | n | n | n | n | n | 9.2µM
COc1ccc(-c2cn3nc(N4CCCC(C(=O)NCc5ccccc5OC)C4)sc3n2)cc1 (stereo not given) | x | x | x | n | x | n
COc1ccc(C2CC(c3cccc(F)c3)=NN2c2ccc(S(N)(=O)=O)cc2)cc1 (stereo not given) | 2.1µM | n | n | u | 2.3µM | n
COc1ccc(NC(=O)COC(=O)Cc2ccccc2[N+](=O)[O-])cc1OC | n | n | n | n | n | n
O=c1n(-c2ccccc2)c(=O)n2n1CCCC2 | u | n | n | n | 16µM | n
COc1ccc(-c2n[nH]c(C)c2-c2cnn(-c3ccccc3)c2)c(O)c1 | 20.6µM | n | n | n | u | u
CCN(CC)S(=O)(=O)c1ccc(N/N=C/c2cc(OC)ccc2O)nc1 | u | 4.6µM | 8.2µM | u | u | u
O=C(NC(c1ccc(-c2ccccc2)cc1)c1cnccn1)C1CCN(Cc2cccc(C(F)(F)F)c2)CC1 (stereo not given) | x | u | n | u | x | u
CCc1cnc(Nc2nc(C(N)c3ccccc3Cl)cs2)nc1 (stereo not given) | x | n | n | n | x | u
O=C1CCN(CCCN2CCC(=O)NC2=S)C(=S)N1 | x | n | n | n | x | n
C[C@@H]1CN([C@@H](C)CO)C(=O)CCCn2nncc2CO[C@H]1CN(C)C(=O)CCC(F)(F)F | x | n | n | n | x | n
O=S(=O)(Nc1cccc2c1CCCC2)c1ccc(Cl)cc1 | 16µM | n | n | u | n | u
Cc1ccc2ncc(C)c(C)c2c1 | x | x | x | n | x | n
C[C@@H]1COC(=O)[C@H](NC(=O)OCC2c3ccccc3-c3ccccc32)C/C=C\C[C@@H](CC(=O)N(CCO)Cc2ccccc2)C(=O)N1 | n | n | n | n | n | n
COc1cc2ccccc2cc1C(=O)N1CCCC(C(F)(F)F)C1 (stereo not given) | n | n | n | n | n | 15µM
Cc1ccc(O)c(C(=O)CC(=O)c2ccccc2Cl)c1 | u | 12µM | u | u | n | 7.3µM
O=C(COC(=O)C1(c2ccccc2F)CCCC1)N1CCc2ccccc21 | n | n | n | n | n | n
COc1ccnc(Oc2ccc(F)cc2)c1C(=O)N/C=N/OCc1ccc(F)cc1Cl | n | n | n | n | u | u
SMILES | MCF10A rereplic | HT1080 IDH1KD tx | HT1080NT lethal | KB-3-1 tox | SW480 rerep | KB-V1 MDR tox
COc1cccc(C2c3c(oc4cc(C)cc(C)c4c3=O)C(=O)N2CCc2ccc(OC)c(OC)c2)c1 (stereo not given) | x | x | x | n | x | n
CCn1nc(C)cc1C(=O)N1CCc2c([nH]c3ccccc23)C1c1cc(F)ccc1F (stereo not given) | u | 23µM | u | u | u | u
COc1cc2ccc(NC(C)=O)cc2cc1OC | x | n | n | n | x | n
C/C(=N\NC(=O)c1ccccc1[N+](=O)[O-])c1c(O)cc(C)oc1=O | n | n | n | n | n | n
Cc1cc(Cl)ccc1C(O)c1ncc(-c2ccc(F)cc2)[nH]1 (stereo not given) | x | 20.6µM | u | n | x | n
O=C(NCCc1ccc(F)cc1)C(=O)NCC1CCCN1S(=O)(=O)c1ccccc1 (stereo not given) | u | u | n | 18µM | u | 5.8µM
O=C(Cn1cncn1)NCc1cccc(OC(F)F)c1 | n | n | n | n | n | n
Cc1ccc(OCC(=O)NC(=S)Nc2cccc(NC(=O)c3ccccc3)c2)cc1 | 15µM | n | n | n | n | n
CCN(c1cccc(C(F)(F)F)c1)S(=O)(=O)c1ccc2c(c1)CCN2C(=O)C1CC1 | n | u | n | 11µM | n | u
O=C(NN=C(Cc1ccccc1)Cc1ccccc1)c1ccccc1O | n | n | n | n | 18.4µM | u
CC1=C(C(=O)Nc2ccccc2C)C(c2cccnc2)n2nc(SCc3ccccc3)nc2N1 (stereo not given) | x | x | x | n | x | n
Cc1ccc(NC(=O)CN2C(=O)NC(C)(c3ccc(Cl)cc3)C2=O)cc1S(=O)(=O)N1CCOCC1 (stereo not given) | u | 13µM | u | u | u | n
Cc1nc(Nc2nc3c(c(=O)[nH]2)CCC3)nc2ccccc12 | u | u | u | 5.8µM | n | u
CCOc1cc(N2CCOCC2)c(OCC)cc1NC(=O)c1cccc(S(=O)(=O)N2CC(C)OC(C)C2)c1 (stereo not given) | x | n | n | n | x | n
CCn1ccc2cc(S(=O)(=O)N3CCC(C(=O)NCc4ccc(OC(C)C)cc4)CC3)ccc21 | x | x | x | n | x | n
CCOC(=O)c1c(C)oc2c1c(C(c1ccccc1)N1CCOCC1)c(O)c1ccccc12 (stereo not given) | 4.1µM | n | n | n | u | 18µM
CN(C)CCCn1cnc2c(c1=N)C(c1ccccc1)c1ccc3ccccc3c1O2 (stereo not given) | 18µM | u | u | n | n | n
COc1ccc(OC)c(C(=O)/C=C/c2cccnc2)c1 | 11.6µM | u | 20.6µM | u | 20.6µM | u
CC1CCCN(c2ccc3nc4ccccc4c(=O)n3n2)C1 (stereo not given) | n | n | n | u | n | 7.31µM
CCCN(CC(=O)Nc1cc(Cl)ccc1Cl)C(=O)/C=C/c1cc(OC)ccc1OC | 21µM | n | n | n | u | n
CCOC(=O)c1cc(CC)sc1/N=C/c1c(O)ccc2ccccc12 | u | 18µM | n | u | n | n
CCCNC(=O)N1C[C@H](O)COC[C@H]2O[C@@H](CC(=O)N[C@@H]3CCN(Cc4ccccc4)C3)CC[C@@H]21 | x | n | n | n | x | n
